# Measured values as given in ChEMBL document CHEMBL1961873, “Compounds: GSK PKIS; Assays: Nanosyn kinase panel” (2012).
# Key:
# [1] = target: T1, Serine/threonine-protein kinase TBK1 (Homo sapiens) (UniProt Q9UHD2); conditions: at 1 µM;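 also: values are mean inhibition of TBK1, screened as part of the GSK published kinase inhibitor set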
# T1 sequence (whole entry): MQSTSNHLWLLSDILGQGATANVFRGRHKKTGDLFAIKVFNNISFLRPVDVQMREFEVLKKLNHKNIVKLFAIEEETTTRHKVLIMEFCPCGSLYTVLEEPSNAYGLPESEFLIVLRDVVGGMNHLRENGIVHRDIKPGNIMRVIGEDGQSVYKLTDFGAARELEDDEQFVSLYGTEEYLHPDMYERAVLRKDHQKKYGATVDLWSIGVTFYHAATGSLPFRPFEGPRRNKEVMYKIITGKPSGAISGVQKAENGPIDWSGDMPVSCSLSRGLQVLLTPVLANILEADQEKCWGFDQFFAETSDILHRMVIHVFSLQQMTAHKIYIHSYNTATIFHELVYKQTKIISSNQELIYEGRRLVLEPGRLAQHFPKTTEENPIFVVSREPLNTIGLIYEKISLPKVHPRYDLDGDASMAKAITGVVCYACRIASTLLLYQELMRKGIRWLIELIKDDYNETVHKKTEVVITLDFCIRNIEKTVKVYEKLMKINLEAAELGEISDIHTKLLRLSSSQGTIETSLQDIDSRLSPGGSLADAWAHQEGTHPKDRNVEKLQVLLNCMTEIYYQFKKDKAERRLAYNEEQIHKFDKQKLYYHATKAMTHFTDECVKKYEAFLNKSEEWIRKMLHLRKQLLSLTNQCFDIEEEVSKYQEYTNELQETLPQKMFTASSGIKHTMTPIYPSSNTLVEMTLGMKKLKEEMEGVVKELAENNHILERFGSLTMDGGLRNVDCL
# [2] = target: T2, Testis-specific serine/threonine-protein kinase 1 (Homo sapiens) (UniProt Q9BXA7); conditions: at 0.1 µM
# T2 sequence (whole entry): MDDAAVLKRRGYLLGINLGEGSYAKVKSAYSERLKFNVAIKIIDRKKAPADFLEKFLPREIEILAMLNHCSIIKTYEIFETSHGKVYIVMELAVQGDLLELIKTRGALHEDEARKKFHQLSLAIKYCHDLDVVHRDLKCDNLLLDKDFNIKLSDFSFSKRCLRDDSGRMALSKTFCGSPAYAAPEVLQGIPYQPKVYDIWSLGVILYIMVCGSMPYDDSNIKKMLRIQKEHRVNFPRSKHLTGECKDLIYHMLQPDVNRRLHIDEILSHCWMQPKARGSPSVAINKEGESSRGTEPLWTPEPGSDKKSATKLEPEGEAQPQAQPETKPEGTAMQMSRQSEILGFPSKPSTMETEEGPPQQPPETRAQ
# [3] = target: T2, Testis-specific serine/threonine-protein kinase 1 (Homo sapiens); conditions: at 1 µM
# [4] = target: T3, Testis-specific serine/threonine-protein kinase 2 (Homo sapiens) (UniProt Q96PF2); conditions: at 0.1 µM
# T3 sequence (whole entry): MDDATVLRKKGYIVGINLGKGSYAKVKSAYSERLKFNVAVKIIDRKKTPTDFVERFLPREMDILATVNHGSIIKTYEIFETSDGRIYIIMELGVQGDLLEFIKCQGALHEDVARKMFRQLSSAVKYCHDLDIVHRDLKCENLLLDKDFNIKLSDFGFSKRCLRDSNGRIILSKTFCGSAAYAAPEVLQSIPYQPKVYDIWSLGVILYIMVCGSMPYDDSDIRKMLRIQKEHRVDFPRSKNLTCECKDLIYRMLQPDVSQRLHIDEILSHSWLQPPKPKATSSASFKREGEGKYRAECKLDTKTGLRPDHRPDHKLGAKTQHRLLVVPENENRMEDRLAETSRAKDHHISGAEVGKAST
# [5] = target: T3, Testis-specific serine/threonine-protein kinase 2 (Homo sapiens); conditions: at 1 µM
# [6] = target: Casein kinase I isoform alpha (Homo sapiens) (UniProt P48729); conditions: at 0.1 µM
# [7] = target: Casein kinase I isoform alpha (Homo sapiens) (UniProt P48729); conditions: at 1 µM
# [8] = target: Casein kinase I isoform gamma-1 (Homo sapiens) (UniProt Q9HCP0); conditions: at 0.1 µM
# [9] = target: Casein kinase I isoform gamma-1 (Homo sapiens) (UniProt Q9HCP0); conditions: at 1 µM
# [10] = target: Casein kinase I isoform gamma-2 (Homo sapiens) (UniProt P78368); conditions: at 0.1 µM
# [11] = target: Casein kinase I isoform gamma-2 (Homo sapiens) (UniProt P78368); conditions: at 1 µM
# [12] = target: Casein kinase I isoform gamma-3 (Homo sapiens) (UniProt Q9Y6M4); conditions: at 0.1 µM
# [13] = target: Casein kinase I isoform gamma-3 (Homo sapiens) (UniProt Q9Y6M4); conditions: at 1 µM
# [14] = target: Cyclin-dependent kinase 1 (Homo sapiens) (UniProt P06493); conditions: at 0.1 µM
# [15] = target: Cyclin-dependent kinase 1 (Homo sapiens) (UniProt P06493); conditions: at 1 µM
# [16] = target: Cyclin-dependent kinase 2 (Homo sapiens) (UniProt P24941); conditions: at 0.1 µM
# [17] = target: Cyclin-dependent kinase 2 (Homo sapiens) (UniProt P24941); conditions: at 1 µM
# [18] = target: Cyclin-dependent kinase 2 (Homo sapiens) (UniProt P24941); conditions: at 0.1 µM; remark: listed apart in the source
# [19] = target: Cyclin-dependent kinase 2 (Homo sapiens) (UniProt P24941); conditions: at 1 µM; remark: listed apart in the source
# [20] = target: CDK3/Cyclin E (Homo sapiens) (UniProt P24864+Q00526); conditions: at 0.1 µM;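 also: reported percentages are mean inhibition values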
# Sequence of CDK3/Cyclin E (Homo sapiens) (P24864 whole entry, looked up): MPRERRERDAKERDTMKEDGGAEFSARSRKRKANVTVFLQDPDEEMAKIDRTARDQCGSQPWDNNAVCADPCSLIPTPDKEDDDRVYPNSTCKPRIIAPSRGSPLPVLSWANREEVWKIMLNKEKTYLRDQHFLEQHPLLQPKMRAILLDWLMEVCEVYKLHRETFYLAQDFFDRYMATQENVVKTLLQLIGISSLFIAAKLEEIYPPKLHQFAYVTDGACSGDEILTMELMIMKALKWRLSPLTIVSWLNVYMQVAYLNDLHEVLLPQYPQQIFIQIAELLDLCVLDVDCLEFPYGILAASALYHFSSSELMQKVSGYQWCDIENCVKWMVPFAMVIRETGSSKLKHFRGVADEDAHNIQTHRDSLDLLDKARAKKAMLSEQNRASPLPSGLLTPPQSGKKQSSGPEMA
# Sequence of CDK3/Cyclin E (Homo sapiens) (Q00526 whole entry, looked up): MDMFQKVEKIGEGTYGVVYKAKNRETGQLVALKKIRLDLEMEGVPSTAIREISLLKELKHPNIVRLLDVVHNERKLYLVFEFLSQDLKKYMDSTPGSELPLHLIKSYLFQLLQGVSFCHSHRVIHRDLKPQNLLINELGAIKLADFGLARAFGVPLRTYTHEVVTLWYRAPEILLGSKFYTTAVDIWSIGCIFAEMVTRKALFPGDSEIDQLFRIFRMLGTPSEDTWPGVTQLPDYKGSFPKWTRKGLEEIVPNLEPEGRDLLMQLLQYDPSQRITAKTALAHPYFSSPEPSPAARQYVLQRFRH
# Sequence of Cyclin-dependent kinase 1 (Homo sapiens) (P06493 whole entry, looked up): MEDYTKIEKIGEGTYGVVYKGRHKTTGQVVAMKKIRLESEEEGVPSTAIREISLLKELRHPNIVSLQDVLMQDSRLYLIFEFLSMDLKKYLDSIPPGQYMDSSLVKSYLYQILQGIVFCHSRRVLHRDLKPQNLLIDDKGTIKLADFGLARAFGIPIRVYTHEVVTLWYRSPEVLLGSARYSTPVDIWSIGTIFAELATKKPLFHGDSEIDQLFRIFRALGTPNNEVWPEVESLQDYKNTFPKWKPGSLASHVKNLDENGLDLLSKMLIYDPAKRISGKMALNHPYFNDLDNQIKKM
# Sequence of Casein kinase I isoform gamma-3 (Homo sapiens) (Q9Y6M4 whole entry, looked up, canonical isoform): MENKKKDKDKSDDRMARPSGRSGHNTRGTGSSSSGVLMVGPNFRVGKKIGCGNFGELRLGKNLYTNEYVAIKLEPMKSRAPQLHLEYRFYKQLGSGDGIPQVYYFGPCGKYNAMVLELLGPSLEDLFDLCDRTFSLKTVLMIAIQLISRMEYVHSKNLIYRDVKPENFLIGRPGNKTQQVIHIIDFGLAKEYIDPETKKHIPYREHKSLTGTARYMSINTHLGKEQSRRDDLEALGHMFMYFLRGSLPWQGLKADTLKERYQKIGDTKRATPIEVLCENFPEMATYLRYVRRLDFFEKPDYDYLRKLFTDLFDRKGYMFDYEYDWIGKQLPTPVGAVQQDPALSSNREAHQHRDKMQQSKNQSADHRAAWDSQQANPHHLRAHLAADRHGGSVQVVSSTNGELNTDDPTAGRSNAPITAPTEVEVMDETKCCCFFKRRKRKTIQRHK
# Sequence of Casein kinase I isoform alpha (Homo sapiens) (P48729 2-337 limits assumed): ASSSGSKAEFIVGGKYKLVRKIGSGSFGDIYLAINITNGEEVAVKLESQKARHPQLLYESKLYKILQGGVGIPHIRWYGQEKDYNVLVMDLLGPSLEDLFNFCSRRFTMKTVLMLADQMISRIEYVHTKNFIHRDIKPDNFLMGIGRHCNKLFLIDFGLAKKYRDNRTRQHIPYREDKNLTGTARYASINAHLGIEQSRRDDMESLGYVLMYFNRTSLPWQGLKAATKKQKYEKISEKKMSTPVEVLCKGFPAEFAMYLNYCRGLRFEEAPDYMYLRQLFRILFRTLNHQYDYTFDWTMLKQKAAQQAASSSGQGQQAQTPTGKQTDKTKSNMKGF
# Sequence of Casein kinase I isoform gamma-2 (Homo sapiens) (P78368 whole entry, looked up, canonical isoform): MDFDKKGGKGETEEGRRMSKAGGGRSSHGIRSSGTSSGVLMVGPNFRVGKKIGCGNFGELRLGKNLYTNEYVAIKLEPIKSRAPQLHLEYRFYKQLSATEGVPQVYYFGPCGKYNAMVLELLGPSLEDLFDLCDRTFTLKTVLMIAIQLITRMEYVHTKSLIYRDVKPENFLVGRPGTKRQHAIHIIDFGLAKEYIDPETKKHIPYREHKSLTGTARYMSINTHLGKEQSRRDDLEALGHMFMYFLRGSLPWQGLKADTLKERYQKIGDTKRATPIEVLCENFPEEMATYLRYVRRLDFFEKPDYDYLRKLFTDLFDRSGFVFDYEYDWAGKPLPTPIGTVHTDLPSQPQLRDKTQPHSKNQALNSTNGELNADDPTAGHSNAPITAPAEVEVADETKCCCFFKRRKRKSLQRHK
# Sequence of Casein kinase I isoform gamma-1 (Homo sapiens) (Q9HCP0 whole entry, looked up, canonical isoform): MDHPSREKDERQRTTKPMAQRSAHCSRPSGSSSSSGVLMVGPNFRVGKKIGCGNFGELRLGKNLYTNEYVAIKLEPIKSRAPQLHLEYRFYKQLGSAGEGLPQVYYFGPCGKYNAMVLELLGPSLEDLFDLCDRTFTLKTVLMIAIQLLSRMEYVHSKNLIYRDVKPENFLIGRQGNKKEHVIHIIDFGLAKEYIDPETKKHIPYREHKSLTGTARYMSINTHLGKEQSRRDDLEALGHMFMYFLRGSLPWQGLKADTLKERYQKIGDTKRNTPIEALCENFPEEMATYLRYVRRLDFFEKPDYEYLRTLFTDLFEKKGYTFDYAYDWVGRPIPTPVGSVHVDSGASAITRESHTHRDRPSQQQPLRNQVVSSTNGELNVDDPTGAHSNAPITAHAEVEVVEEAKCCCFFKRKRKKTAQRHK
Compound,inhibition [1] [%],inhibition [2] [%],inhibition [3] [%],inhibition [4] [%],inhibition [5] [%],inhibition [6] [%],inhibition [7] [%],inhibition [8] [%],inhibition [9] [%],inhibition [10] [%],inhibition [11] [%],inhibition [12] [%],inhibition [13] [%],inhibition [14] [%],inhibition [15] [%],inhibition [16] [%],inhibition [17] [%],inhibition [18] [%],inhibition [19] [%],inhibition [20] [%]
CS(=O)(=O)CCNCc1nc(-c2ccc3ncnc(Nc4ccc(F)c(Cl)c4)c3c2)cs1,2.28,1.9,0.45,0.45,1.08,0.89,1.04,1.14,1.55,1.92,0.64,2.39,3.39,-1.31,-0.06,0.75,9.99,0.06,1.32,0.76
c1cnn2ncc(-c3ccnc(Nc4ccc5c(c4)OCCO5)n3)c2c1,23.9,4.39,18.1,2.63,4.19,9.95,44.9,4.47,22.1,7.95,46.9,6.57,38,71.3,92.9,65.5,86.1,73.6,–,36.9
O=C(Nc1n[nH]c2nc(-c3ccco3)c(Br)cc12)C1CC1,4.8,4.63,1.5,-0.36,-1.08,1.36,3.16,3.71,2.78,2.3,2.51,2.64,0.87,0.89,5.15,3.87,28.4,3.75,9.11,3.8
Nc1nc(-c2ccc3c(c2)C(=Cc2cc(Br)c(O)c(Br)c2)C(=O)N3)cs1,0.36,-0.52,-0.1,-1.49,0.36,-0.89,-1.31,-1.34,-1.14,-1.3,-0.74,-2.56,0.95,0.71,–,1.38,-0.83,-0.42,2.91,0.55
COc1cc2ncn(-c3cc(O[C@@H](C)c4ccccc4Cl)c(C(N)=O)s3)c2cc1OC,27,3.02,5.73,1.37,1.24,4.77,4.44,4.61,5.05,4.07,5.19,3.46,3.53,-0.28,2.69,–,–,–,–,-0.85
O=C1NC(=O)C(c2ccc(Cl)cc2)=C1Nc1ccc(Cl)c(C(=O)O)c1,0.78,-1.77,-3.14,-1.44,-2.14,0.85,-1.03,-1.57,-2.04,-1.56,-1.57,-0.68,-1.39,0.08,1.14,-1.04,-8.99,-0.37,0.53,-0.7
CCn1c(-c2nonc2N)nc2c(N3CCCC3)nccc21,2.54,0.01,-0.07,-0.87,0.44,-0.35,0.23,-0.72,-0.83,-0.88,-0.7,-0.94,-0.62,0.79,2.89,1,–,0.81,5.24,0.91
COc1ccc(COc2ccc(Cc3cnc(N)nc3N)cc2OC)cc1,2.86,0.44,-1.27,-0.95,-0.65,0.49,0.48,-0.8,-0.45,-2.36,0.05,-0.67,0.85,1.89,1.42,–,–,–,–,2.3
Nc1ncnc2occ(-c3ccc(NC(=O)Nc4cccc(C(F)(F)F)c4)cc3)c12,4.59,4.54,4.9,1.47,2.55,3.35,5.6,5.08,10.1,4.03,7.31,3.11,10.3,-0.24,4.91,2.4,8.86,4.68,10.8,2.04
CCn1c(-c2nonc2N)nc2cncc(C(=O)N3CC[C@H](N)C3)c21,19.7,7.36,18.9,3.56,5.01,–,–,3.59,4.35,3.12,3.73,2.49,2.9,0.41,–,2.14,-1.11,2.3,5.5,5.34
CCn1c(-c2nonc2N)nc2cncc(C(=O)N3CCNCC3)c21,5.51,4.82,5.83,2.4,3.03,6.74,9.8,5.02,6.64,4.43,4.57,3.46,3.18,2.63,1.24,3.94,2.62,3.71,3.23,-1.18
CS(=O)(=O)CCNCc1ccc(-c2ccc3ncnc(Nc4ccc(OCc5ccccc5)c(Cl)c4)c3c2)o1,2.91,2.07,1.74,-0.14,0.89,-0.43,0.15,1.35,0.05,-0.08,0.01,0.7,-0.59,2.72,3.96,2.6,3.73,3.64,4.5,0.1
COc1cc2ncn(-c3cc(OCc4ccccc4Cl)c(C(N)=O)s3)c2cc1OC,28.7,1.82,4.67,0.7,1.63,1.79,0.67,0.19,1.8,-0.04,1.68,1.38,2.71,1.92,6.22,1.7,6.39,2.24,5.06,3.11
CCn1c(-c2nonc2N)nc2c(C#CC(C)(C)O)nc(OC[C@@H](N)c3ccccc3)cc21,3.45,9.5,53.4,0.46,-0.44,-0.17,0.97,-1.79,2.42,-1.05,2.82,-1.72,1.57,-0.31,-0.33,0.3,5.96,-0.8,1.32,-0.42
